# Screening data (PubChem BioAssay)
# MIN6 prolif: inducers of beta-cell replication in MIN6 cells; MIN6 cells proliferation, ATPlite luminescence, 48 h; cells starved in 0.2% serum; 100% = growth in 10% serum; proliferation, % at 10 µM; hit rate 0.29% among 330,000;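 active = compounds whose signal lies at least 3.5 SD above the mean of all wells on their plate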;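 note: 0% = DMSO-treated cells in low-serum medium and 100% = 10% serum control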
# Exocytosis inh: blocks lytic granule exocytosis. hit rate 0.66% among 360,000. AID 651702. inhibition, % at 10 µM. TALL-104 LAMP-1 surface exposure, flow cytometry; cells stimulated with thapsigargin and PMA;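 active = inhibition above about 55%, limit read from the data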
# M18AAP inhibitor: PfM18AAP enzyme inhibition | recombinant PfM18AAP, H-Glu-NHMec fluorogenic cleavage | inhibition, % at 7.35 µM | hit rate 1.2% among 290,000 | AID 1822;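 active = inhibition above the campaign mean inhibition over all tested compounds plus 3 SD, cut at about 28% in these data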;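 note: 0% = plate median of test compound wells and 100% = 2 mM ZnCl2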
# ALR H2O2 inh: blocks human ALR sulfhydryl oxidase activity | P55789 | purified ALR, DTT oxidation, H2O2 HRP-luminol luminescence | inhibition, % (test concentration not listed) | hit rate 3.8% among 290,000 | AID 485317;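 active = mean replicate inhibition above about 79%, with every replicate also reaching it, limit read from the data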
# GASC-1 inh: blocks human GASC-1 demethylase activity; Q9H3R0; GST-JMJD2C(1-420) H3K9me3 demethylation, DELFIA europium; inhibition, % at 2.35 µM; hit rate 0.069% among 330,000; AID 2099;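 active = more than half of a compound's replicate wells show inhibition beyond 50%, single wells judged on their own value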;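 note: signal counts dimethyl H3K9 product captured on neutravidin plate; 0% = median of DMSO wells and 100% = 0.3 times that DMSO median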
# Target sequence (Q9H3R0 1-420 limits assumed): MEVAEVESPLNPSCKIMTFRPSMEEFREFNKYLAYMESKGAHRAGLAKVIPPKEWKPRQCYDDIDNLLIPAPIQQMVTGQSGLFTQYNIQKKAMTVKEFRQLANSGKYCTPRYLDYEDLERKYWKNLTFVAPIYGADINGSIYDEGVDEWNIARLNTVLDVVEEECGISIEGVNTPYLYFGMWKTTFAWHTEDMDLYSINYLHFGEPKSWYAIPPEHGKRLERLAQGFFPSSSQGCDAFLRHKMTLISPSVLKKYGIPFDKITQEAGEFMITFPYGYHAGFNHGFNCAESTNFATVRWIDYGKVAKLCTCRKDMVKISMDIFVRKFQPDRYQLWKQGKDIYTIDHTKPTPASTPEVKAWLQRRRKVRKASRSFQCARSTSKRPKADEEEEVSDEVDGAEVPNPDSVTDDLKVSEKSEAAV
# SMARCA2 activ: increases SMARCA2 function in MMTV reporter cells; MG213 cells, MMTV-luciferase reporter, dexamethasone, overnight; AID 652017; activation, % at 9.1 µM; hit rate 1% among 370,000; in the data active = activation above about 7.8%;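 note: 0% = vehicle wells and 100% = reference activator wells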
# * = called active by the depositor; · = not tested or not shown. Compounds with a hit are over-represented: about 5.4% of the library has one in this group of screens.
SMILES,MIN6 prolif,Exocytosis inh,M18AAP inhibitor,ALR H2O2 inh,GASC-1 inh,SMARCA2 activ
CC(C)C[C@@H]1COc2cc(F)ccc2S(=O)(=O)N1,·,·,·,·,·,-3
CC(=NNc1ccc2ccccc2n1)c1ccccn1,·,·,·,·,·,-4
Cc1cc(C)n2c(SCC(=O)Nc3ccccc3)nnc2n1,-2,0,4,-7,6,4
COc1ccc(-c2nnc(N3CCCCC3)c3ccccc23)cc1,-3,0,-1,5,-4,·
COc1ccc(C(=O)O)cc1NC(=S)NC(=O)/C=C/c1ccc(C(C)C)cc1,-2,5,-3,97*,4,0
O=S(=O)(c1cnc[nH]1)N1CCN(c2ccc(Cl)cc2)CC1,-2,6,1,·,-2,-1
CN(C)c1ccc(NC(=O)CCn2c(=S)oc3ccccc32)cc1,1,1,6,98*,6,7
CC(C)NC(=O)c1onc(CSc2cccc3ccccc23)c1C(=O)O,-4,-5,-10,98*,1,1
C=CCN1C(=O)[C@@H](CC(=O)N2CCC(c3ccccc3)CC2)[C@]2(C(=O)OC)CCCCC=C12,·,·,·,·,·,-2
COc1ccc(S[C@]2(C(=O)N(C)C)CC(=O)N[C@@H]2c2ccc(OC)cc2)cc1,·,·,·,·,·,-2
CN(CCCNC(=O)C1CCC(=O)N1Cc1ccccc1Cl)c1ccccc1 (configuration not stated),-2,10,0,98*,-3,0
CC1NC(=O)c2cc3ccccc3cc2-n2c1nc1cc(Cl)ccc1c2=O (configuration not stated),·,-4,·,·,·,-2
Cc1cccc(/C=N/NC(=O)c2c(-c3ccccc3)noc2C)c1O,-7,-6,29*,12,36,-1
Cc1cccc(C)c1NS(=O)(=O)c1cc2c3c(c1)CC(=O)N3CCC2,-2,-12,-5,13,54*,0
COc1cc2nc(CN(C)Cc3ccc(SC)cc3)[nH]c(=O)c2cc1OC,1,43,-5,-5,6,0
Cc1cccc(C)c1Nc1c(-c2ccccn2)nc2ccccn12,-7,-11,1,94*,0,-4
COc1ccc(C2=NN(C(=O)CSc3nccn3C)C(c3ccco3)C2)cc1 (configuration not stated),-2,0,·,-9,1,0
Cc1cc(NC(=O)Cc2cn(Cc3ccccc3)c3ccccc23)ccc1Oc1cccnc1,·,·,·,·,·,-4
CCOC(=O)c1c(NC(=O)CC)sc(C(=O)N2CCCCC2)c1C,-1,3,1,-3,1,2
COc1ccc(NC2CCCN(C(=O)CN3CCOC3=O)C2)cc1 (configuration not stated),0,-1,10,98*,-40,0
COc1ccc(N2CCN(CCNS(=O)(=O)c3ccc(Br)s3)CC2)cc1,·,·,·,·,·,-2
COc1ccc(CSC2=NCCN2)cc1Br,0,12,3,99*,-8,-1
CCCCNC(=O)NS(=O)(=O)c1ccc(NC(=O)CSc2ncnc3scc(-c4ccc(C)cc4)c23)cc1,·,·,·,·,·,-2
COCCCNC(=S)Nc1ccc(N2CCCCC2)cc1,-2,-4,3,98*,-31,-3
CCNC(=O)O[C@@H]1C=C[C@@H](C#Cc2ccc(C(C)(C)C)cc2)O[C@@H]1COC(C)=O,·,·,·,·,·,-6
SMILES,MIN6 prolif,Exocytosis inh,M18AAP inhibitor,ALR H2O2 inh,GASC-1 inh,SMARCA2 activ
COC(=O)C[C@H]1CC[C@@H]2[C@H](COc3ccc(NC(=O)c4cccc(F)c4)cc3C(=O)N2C)O1,·,·,·,·,·,-1
O=S1(=O)c2ccc(Br)cc2OC[C@H](Cc2ccccc2)N1Cc1cn(Cc2ccc(Br)cc2)nn1,·,·,·,·,·,-1
COc1ccccc1CNC(=O)c1cccc(-c2ccc(C)c3ccccc23)n1,-8,·,-1,·,15,0
Cc1ccc(CNC(=O)CS(=O)CC(=O)O)cc1 (configuration not stated),1,1,-9,-6,-1,-1
CCCC[C@H]1C2CC(OC(=O)Nc3ccccc3OC)C(C2)[C@H]2CCCCN21 (some centres not stated),·,·,·,·,·,-2
CC(=O)N1CCN(S(=O)(=O)c2cccc(C(=O)Nc3nc4c(s3)CCCC4)c2)CC1,-1,-2,-2,31,19,-4
CCc1ccc2c(c1)[C@H]1OCC[C@H]1[C@@H](c1cccs1)N2,0,0,4,97*,-13,-3
O=C(O)/C=C/C(=O)c1c(-c2ccccc2)[nH]c2ccccc12,2,3,-24,98*,12,-3
COc1ccc(NC2CCCN(C(=O)CCCn3cncn3)C2)cc1 (configuration not stated),-3,1,-7,99*,20,-1
CCCCN1CCS(=O)(=O)N(Cc2cn(Cc3cccc(Cl)c3)nn2)C(C(=O)OC)C1 (configuration not stated),·,·,·,·,·,-2
Cc1ccc(CC(=O)O/N=C(\N)c2cccc([N+](=O)[O-])c2)cc1,1,2,0,-3,8,1
CCOC(=O)N(C)c1c(CC)nc2c(OCc3ccccc3C)cccn12,·,-15,·,·,·,-2
COCCOC(=O)/C(=C/c1ccc(OC(=O)c2ccccc2)cc1)C(C)=O,0,0,-1,95*,5,·
Cc1ccc(S(=O)(=O)NC(=O)NC(C)Cc2ccccc2)cc1 (configuration not stated),7,-3,1,-6,47,1
CCCCCN1CCCCC(NC(=O)c2ccc(F)cc2)C1=O (configuration not stated),·,·,·,·,·,-1
Cc1nnc(SCC(=O)Nc2ccccc2)c2ccccc12,0,-4,4,99*,11,2
CCCCNC(=O)c1nc(C2CCNCC2)oc1-c1cccc(C(F)(F)F)c1,·,9,·,·,·,-4
CC(C)Cc1c(O)nc(SCC(=O)N2CCCCCC2)[nH]c1=O,-3,-3,4,97*,10,-3
COC(=O)c1cccc2c1-c1ccccc1/C2=N/O,5.5*,0,-2,0,-4,-1
NC(=O)SCC(=O)Nc1cccc(Cl)c1,-5,1,22,99*,8,3
O=C(NNC(=S)NC(=O)c1ccccc1)c1ccc(O)cc1,3,20,19,99*,-2,0
Cc1ccc(N(C)S(=O)(=O)c2cccc(C(=O)Nc3nnc(C4CC4)s3)c2)cc1,-2,-8,-3,95*,-6,0
S=c1[nH]nc(COc2ccc(Cl)cc2Cl)n1-c1ccccc1,-1,-2,4,84*,7,0
C[C@@H]1CN([C@@H](C)CO)C(=O)CCCn2cc(nn2)CO[C@H]1CN(C)C(=O)c1ccncc1,·,·,·,·,·,-3
Cc1ccc(-c2nc(CS(=O)(=O)CC(=O)N3CCN(C)CC3)c(C)o2)cc1,-4,-1,-3,45,-10,-1
CCc1ccc(S(=O)(=O)/N=C2/C=C(Sc3ncn[nH]3)C(=O)c3ccccc32)cc1,·,98*,47*,-57,19,·
